Data on 7 compounds can be found in PubChem BioAssay (NCATS).

Where “and” joins values, the source holds several entries; their conditions need not be identical. Identical values can stand only once. Inconclusive results are not listed. Calls of active or inactive are those of the source. Calls follow the shape of the dose curve; as a rule, active = well fitted inhibition curve with a large enough effect; inconclusive = small, poorly fitted or top-dose-only effect; inactive = flat fitted curve, though single readings scatter.
% is scaled to controls: 0 for no effect and ±100 for the full control effect.

The assay can be described thus: Drug repurposing screens with cells derived from glioblastoma tumor samples (AID 1345199). Also: nearly all actives have a fitted effect of over 40% in size. The settings on record: GBM patient neurospheres viability, ATP luminescence, 48 h; at 45.9 µM (top of the series); tumour line B. The method in brief: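 Primary testing used CD133+ neurospheres from four GBM patients, seven concentrations, 48 h exposure and ATP-based viability; confirmation added three slower-growing patient lines.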
Take `COc1c(N2C[C@@H]3CCCN[C@H]3C2)c(F)cc2c(=O)c(C(=O)O)cn(C3CC3)c12`: the activity, negative = cell killing was 6.2% (inactive) and 1.37% (inactive).

`Nc1ccn([C@@H]2CS[C@H](CO)O2)c(=O)n1`: the activity, negative = cell killing was -9.03% (inactive). As to `CC1(C)O[C@@H]2C[C@@H]3[C@H]4C[C@@H](F)C5=CC(=O)C=C[C@]5(C)[C@@]4(F)[C@@H](O)C[C@]3(C)[C@]2(C(=O)CO)O1`, the activity, negative = cell killing was -7.89% (inactive). As for `O=C(O)CO.[NH2-].[NH2-].[Pt+2]`, the activity, negative = cell killing was -16.9% (inactive). Take `CC=CC1=C(C(=O)O)N2C(=O)[C@H](NC(=O)[C@H](N)c3ccc(O)cc3)[C@@H]2SC1`: the activity, negative = cell killing was -15% (inactive). The same measure for `O=c1[nH]c(=O)n(C2CCCO2)cc1F` (configuration not stated): -6.45% (inactive); for `CN1c2cc(O)c(N=NC(N)=O)cc2CC1S(=O)(=O)O` (configuration not stated): -14.6% (inactive).
